# From PubChem BioAssay
# Rows were chosen to be rich in hits. Some 3.5% of all compounds tested hit in one or more screens of this group.
# mHTT CaM bind = disrupts binding of mutant huntingtin to calmodulin; AID 1671202; 3.6% of 190,000 active; inhibition, % at 15 µM; AlphaScreen His-mHTT/GST-CaM binding, luminescence; P42858;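 note: 0% = both proteins with DMSO and 100% = one protein alone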
# Pf apPOL block = Pf-apPOL DNA polymerase inhibition. Recombinant Pf-apPOL, molecular beacon fluorescence, 1.5 h. inhibition, % at 10 µM. 0.25% of 210,000 active
# * = called active by the depositor; / = no result shown. Cut-off read from the data, not from the text of the source: active = inhibition above about 50%; inactive = the rest.
SMILES,mHTT CaM bind,Pf apPOL block
Cc1ccc(C(=O)Nc2ccc(N3CCCC3)cc2)cc1Cl,100*,-3
Cc1ccc(C(=O)/C=C/C=C/C=C/N(C)C)o1,74*,-4
O=[N+]([O-])c1cc(C(F)(F)F)ccc1N1CCCCC1,/,1
CCOc1ccc(N=C2NC(=O)/C(=C\c3ccc(OC)c(OC)c3)S2)cc1,8,-3
COc1ccc(C2/C=C\CN(C(=O)OCc3ccccc3)CC(=O)N2Cc2ccc(F)cc2)cc1 (stereo unspecified),92*,-5
COc1ccc(C2CC(c3cc(OC)ccc3OC)n3ncnc3N2)cc1 (stereo unspecified),17,-8
O=S(=O)(c1ccc(-c2csc(=Nc3ccc(F)cc3)n2CCCO)cc1)N1CCOCC1,47,-2
CN1CCN(c2cccc3c2S(=O)(=O)N[C@H](Cc2ccccc2)CO3)CC1,-3,-8
COc1cc(C2C(C#N)=C(N)Oc3n[nH]c(-c4cccs4)c32)cc(OC)c1O (stereo unspecified),19,7
O=S(=O)(NCCNc1ccc(Nc2ccccn2)nn1)c1ccccc1C(F)(F)F,97*,-5
COCOCCn1cc(CN2CCS(=O)(=O)N(Cc3ccc(-c4ccc(Cl)c(Cl)c4)cc3)C(C(C)C)C2=O)nn1 (stereo unspecified),100*,-11
CCN(CC)CCC(c1ccc2c(c1)OCO2)c1c(OC)cc(OC)c2c(C)cc(=O)oc12 (stereo unspecified),30,-14
N#CSC(CS(=O)(=O)c1ccc([N+](=O)[O-])cc1)c1ccccc1 (stereo unspecified),62*,-10
N#CC1=C(N)Oc2n[nH]c(-c3ccc(Cl)cc3)c2C1c1ccc(F)cc1 (stereo unspecified),17,0
Cc1ccc(-c2ccc(C=C3C(=O)OC(C)(C)OC3=O)o2)cc1,7,4
COc1cc(OC)cc(C(=O)N2CCC(C(=O)Nc3ccc(Cl)c(Cl)c3)CC2)c1,-4,-2
Cc1cc(-c2nnc(NC(=O)c3cnn(-c4ccccc4)c3C)o2)c(C)o1,44,-11
COc1ccc(Oc2ccc(N)cc2)cc1,22,-5
Cc1ccc(-c2nc(CCNC(=O)C(=O)Nc3ccccc3Cl)cs2)cc1,-17,-2
O=C1C(Nc2ccccc2)=CC(=NS(=O)(=O)c2cccs2)c2ccccc21,92*,0
COc1ccc(C(=O)N2N=C(c3cccc(Br)c3)CC2(O)C(F)(F)F)cc1 (stereo unspecified),50*,0
Cc1cc(C(=O)N(CCN(C)C)c2nc3c(Cl)cccc3s2)no1,-16,1
O=S(=O)(O)c1cc(I)c(O)c2ncccc12,100*,-194
Cc1ccc(-c2ccc(CN3C(C(C)C)C(=O)N(Cc4cn(Cc5ccco5)nn4)CCS3(=O)=O)cc2)cc1 (stereo unspecified),65*,-6
COc1cc(C=C2SC(=S)N(c3ccc(O)c(C(=O)O)c3)C2=O)ccc1O,54*,6
SMILES,mHTT CaM bind,Pf apPOL block
Cn1nc(C(=O)NCc2ccc(F)cc2)c2c1CCN(C(=O)C1CC1)C2,29,-8
CCCN1C(=O)/C(=C\c2nc3ccccc3c(=O)[nH]2)c2ccccc21,37,2
CCCN1CCN(c2ncc3c(n2)CCN(Cc2ccccc2OCC)C3)CC1,15,2
O=[N+]([O-])c1ccccc1C1Nc2c(cccc2[N+](=O)[O-])C2C=CCC21 (stereo unspecified),65*,5
COc1cccc(C2Oc3ccccc3C3CC(c4cccs4)=NN32)c1O (stereo unspecified),51*,8
CCn1ccc2oc(C)c(C(=O)N3CCN(c4cccc(Cl)c4)CC3)c2c1=O,94*,3
COc1cccc(CNc2ccc3c(c2)ncn3C)c1O,10,-7
O=C1NC(=S)SC1=Cc1cc([N+](=O)[O-])ccc1Sc1ccc(C(F)(F)F)cn1,/,5
COc1ccc(C2CCCN2C(=O)c2cc(-c3ccc4c(c3)OCO4)on2)cc1 (stereo unspecified),-1,1
O=C(NCCO)/C(=C\c1ccc2c(c1)OCO2)NC(=O)c1ccccc1Br,-6,-5
c1ccc(CN2CCc3nc(N4CCCC4)ncc3C2)cc1,48,6
CCOC(=O)c1oc2cc(O)cc(O)c2c(=O)c1-c1ccc(OC)cc1,20,-3
CSCC(C)(O)CNC(=O)c1cccc2ccccc12 (stereo unspecified),1,-5
CCSc1nnc2c(n1)OC(c1ccccn1)Nc1ccc(Br)cc1-2 (stereo unspecified),10,0
CCNc1nc(NC(C)C)nc(Oc2ccc(OCC)nn2)n1,-2,-2
CCc1cccc(CC)c1NC(=O)CSc1ccc(Cl)cc1,/,-1
COc1ccc(CN=C(N)N=C(N)N)cc1,0,-9
Cc1ccc(-c2nc3ccccn3c2NC(=O)C(C)Cl)cc1 (stereo unspecified),8,2
O=C(CC(c1ccccc1)c1ccccc1)NCCn1nc(-c2ccc(F)cc2)ccc1=O,95*,-13
CC1=C(C(=O)Nc2ccccc2)C(c2ccc(F)cc2)n2c(s/c(=C\c3ccc(C)o3)c2=O)=N1 (stereo unspecified),66*,-4
